RXFP1 agonist – qHTS Assay for Agonists of the Relaxin Receptor RXFP1 | Relaxin receptor 1 (Homo sapiens), Q9HBX9 | HEK293T-RXFP1 cAMP TR-FRET, 30 min; response scale: percent of porcine relaxin response, buffer zero | Potency, µM (highest dose often 57.5 µM), for the others: at the top dose activation, actives largely listed as activators | AID 2676, 2010 | 370,000 compounds, 0.3% hits; further: potency means the concentration at half of the fitted maximal effect; on the % scale 0 is the no-effect control and ±100 the full control effect; nearly all actives have a fitted effect of over 60% in size
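HEK293 cells stably expressing RXFP1, treated 30 min at 37C with compounds plus PDE4 inhibitor Ro 20174; cAMP measured by HTRF TR-FRET. Normalized to buffer and 29 nM porcine relaxin; EC50 by Hill fit.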
RXFP1 antagonist – qHTS Assay for Antagonists of the Relaxin Receptor RXFP1; activity change, negative = inhibition, % at 57.5 µM; HEK293-RXFP1, relaxin-stimulated cAMP HTRF, 30 min; stronger effect = lower value; 350,000 compounds, 0.59% hits; Relaxin receptor 1 (Homo sapiens), Q9HBX9;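 active means activity change of -60% or lower, but not beyond a set lower limit; inconclusive means change between -60% and -40%, or beyond the set limit; inactive means change above -40%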; further: on the % scale 0 is the no-effect control and ±100 the full control effect
gsp antag – qHTS for Antagonists of gsp, the Etiologic Mutation Responsible for Fibrous Dysplasia/McCune-Albright Syndrome: qHTS; 340,000 compounds, 0.4% hits; Potency, µM (titrated, usually from 76.9 µM), inactives show at the top dose activity change, negative = inhibition, actives largely listed as inhibitors; gsp-mutant cells, cAMP HTRF, 30 min; AID 624288, 2012; calls by dose curve; cell line not stated here;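 further: intracellular cAMP measured with PDE inhibitor Ro 20-1724 present during compound exposure; potency means the concentration at half of the fitted maximal effect; on the % scale 0 is the no-effect control and ±100 the full control effect; nearly all actives have a fitted effect of over 65% in size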
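Cells in G418 medium, seeded 16-24 h, 37C; buffer exchange to DPBS + 1 mM CaCl2, 0.5 mM MgCl2, 0.05% BSA; cpds in DMSO + […] (300 uM stock), 30 min 37C; HTRF cAMP detection.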
gsp agonist – qHTS for Agonist of gsp, the Etiologic Mutation Responsible for Fibrous Dysplasia/McCune-Albright Syndrome: qHTS; gsp mutant cells, cAMP HTRF, 30 min; Potency, µM (titrated, usually from 76.9 µM), for inactives: at the highest dose activation (cAMP increase), most hits filed as activators; 340,000 compounds, 0.13% hits; AID 624287, 2012; active means well fitted activation curve with a large enough effect; inconclusive means small, poorly fitted or top-dose-only effect, or another doubt; inactive means no such curve, though single readings can be large or run the other way; cell line not stated here;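 further: phosphodiesterase inhibitor Ro 20-1724 added with compounds to block cAMP breakdown; potency means the concentration at half of the fitted maximal effect; nearly all actives have a fitted effect of over 60% in size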
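Cells in DMEM/10% FBS with G418 were pretreated with compounds in DMSO plus […] (300 uM stock) for 30 min at 37C. cAMP was measured by HTRF (cAMP-d2 plus anti-cAMP antibody-K) after 30 min at room temperature.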
S-ASM inh – Inhibitors of Secretory Acid Sphingomyelinase (S-ASM): qHTS. 340,000 compounds, 0.006% hits. placental ASM, HMU-PC fluorogenic substrate, 60 min. Potency, µM (highest dose often 57.5 µM), without a hit: top-dose activity change, negative = inhibition, most hits filed as inhibitors. Sphingomyelin phosphodiesterase (Homo sapiens), P17405. AID 504937, 2011; further: potency means the concentration at half of the fitted maximal effect
Target sequence (P17405 47-631 limits assumed): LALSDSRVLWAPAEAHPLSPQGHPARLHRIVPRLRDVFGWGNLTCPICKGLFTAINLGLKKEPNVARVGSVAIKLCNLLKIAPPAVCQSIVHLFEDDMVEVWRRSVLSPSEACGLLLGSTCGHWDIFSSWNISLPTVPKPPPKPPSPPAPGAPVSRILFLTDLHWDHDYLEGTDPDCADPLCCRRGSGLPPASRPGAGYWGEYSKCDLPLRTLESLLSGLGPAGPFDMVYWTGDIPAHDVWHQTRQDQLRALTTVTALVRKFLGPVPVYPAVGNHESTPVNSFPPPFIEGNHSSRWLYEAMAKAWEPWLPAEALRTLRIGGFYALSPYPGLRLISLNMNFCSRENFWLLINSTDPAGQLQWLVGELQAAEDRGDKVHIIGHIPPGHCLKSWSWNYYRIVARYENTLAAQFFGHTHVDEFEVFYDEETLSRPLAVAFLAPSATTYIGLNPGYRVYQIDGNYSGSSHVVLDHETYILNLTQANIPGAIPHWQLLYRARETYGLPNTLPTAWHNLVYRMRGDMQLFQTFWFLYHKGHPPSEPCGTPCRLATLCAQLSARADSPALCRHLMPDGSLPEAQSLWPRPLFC
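Fluorescence read-out (Ex 386 nm, Em 447 nm) after stopping the reaction at pH 10. Enzyme: ASM from human placenta; substrate HMU-PC0, 9 uM final; 60 min, 37 °C. Compound preincubation 10 min, ambient temperature.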
a7 integrin act – qHTS for Activators of Integrin-Mediated Alleviation for Muscular Dystrophy; alpha7betagal myoblasts, beta-gal FDG fluorescence, 48 h; Potency, µM (series often up to 38.3 µM), inactives show at the highest dose activation, actives largely listed as activators; 350,000 compounds, 0.064% hits; AID 624291, 2012;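 further: potency means the concentration at half of the fitted maximal effect; 100% = response of the positive control SU9516; nearly all actives have a fitted effect of over 60% in size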
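Alpha7betagal+/- myoblasts (passage 13) were plated 16-24 hr, then exposed to compounds (1:260 dilution of DMSO stock) for 48 hours at 37C. After MPER lysis, β-galactosidase reporter activity was read as FDG fluorescence (ex 480/em 540) after 30 minutes.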
Starred values were filed as active, the others as inactive; [ ] = remark or other dose. An excerpt weighted towards active compounds, which were near 1.1% of everything screened. Unless noted, the call rests on the fitted dose curve; in most records, active means well fitted curve in the direction sought with a large enough effect; inconclusive means small, poorly fitted or top-dose-only effect, or another doubt; inactive means no such curve, though single readings can be large; an effect the other way counts as inactive or inconclusive.

CCC(=O)C1=C(N2CCCC2)CC(C)(C)CC1=O was read as RXFP1 agonist 2%, RXFP1 antagonist 3, gsp antag -2%, gsp agonist 20%, S-ASM inh -2% and a7 integrin act 21%.
COc1ccc(Br)cc1CN(C)CC(O)COc1ccc(Br)cc1 (centres undefined) was read as RXFP1 agonist 0%, RXFP1 antagonist -64*, gsp antag -14%, gsp agonist -9%[15.4 µM], S-ASM inh -3% and a7 integrin act -56%.
Screening Cc1cccc(N=C2NC(=O)/C(=C\c3cccs3)S2)c1 returned RXFP1 agonist 0%, RXFP1 antagonist -28, gsp antag -17%, gsp agonist inconclusive, S-ASM inh -1% and a7 integrin act 2%.
`Cc1nc2cc(NC(=O)c3ccc(S(=O)(=O)N(C)c4ccccc4)cc3)ccc2o1` gave RXFP1 agonist -1%, RXFP1 antagonist -29, gsp antag 32µM*, gsp agonist 2%[15.4 µM], S-ASM inh 6% and a7 integrin act 0%.
For Cc1nc2c(C(=O)NCCc3ccc(Cl)cc3)c[nH]n2c(=O)c1Cc1ccccc1F the results were RXFP1 agonist 5%.
Cc1sc2ncnc(N3CCC(C(=O)NNC(=O)COc4ccccc4Cl)CC3)c2c1C was read as RXFP1 agonist 0%, RXFP1 antagonist inconclusive, gsp antag inconclusive, gsp agonist -4% and a7 integrin act 21%.
c1ccc(OCCn2c(-c3ccco3)nc3ccccc32)cc1 was read as RXFP1 agonist 1%, RXFP1 antagonist -4, gsp antag -18%, gsp agonist 3%, S-ASM inh -2% and a7 integrin act -25%.
COc1ccc(OCCCCn2c(C3CC(=O)N(c4cccc(Cl)c4)C3)nc3ccccc32)cc1 (centres undefined) was read as RXFP1 agonist -1%.
For N/C(=N\OC(=O)COc1cc(Cl)c(Cl)cc1Cl)c1ccncc1 the results were RXFP1 agonist 1%, RXFP1 antagonist -16, gsp antag -3%, gsp agonist -31%, S-ASM inh 3% and a7 integrin act 11µM*.
O=C(COC(=O)CNS(=O)(=O)c1ccc(Br)cc1Cl)NC1CCCC1 was read as RXFP1 agonist 1%, RXFP1 antagonist -93*, gsp antag -6%, gsp agonist -31%[15.4 µM], S-ASM inh 6% and a7 integrin act 28%.
For Cc1ccc(-n2nnc3c(=O)oc4ccccc4c32)cc1 the results were RXFP1 agonist -2%, RXFP1 antagonist -89*, gsp antag inconclusive, gsp agonist -17%, S-ASM inh 1% and a7 integrin act -60%.
COc1cccc(-c2nc(C(=O)NCC3CCCO3)cc3c2[nH]c2ccccc23)c1 (centres undefined) was read as RXFP1 agonist 0%, gsp antag 13µM*, S-ASM inh 21% and a7 integrin act -28%.
Screening CCOc1cc(/C=N/NC(=O)c2ccccn2)ccc1OC(=O)c1ccc(F)cc1 returned RXFP1 agonist 3%, RXFP1 antagonist -93*, gsp antag -8%, gsp agonist -55%, S-ASM inh -4% and a7 integrin act -12%.
For Cc1ccc(NC(=O)Cc2ccc(Cl)c(Cl)c2)cc1S(=O)(=O)N(C)C the results were RXFP1 agonist 0%, RXFP1 antagonist 0, gsp antag inconclusive, gsp agonist -4%, S-ASM inh -19% and a7 integrin act -29%.
For CCC(Oc1ccc(F)cc1)C(=O)Nc1cc(-c2ccc(C)cc2)no1 (centres undefined) the results were RXFP1 agonist -1% and RXFP1 antagonist inconclusive.
`Cc1ccn2c(NCc3ccccc3)c(-c3cccs3)nc2c1` gave RXFP1 agonist 10%, RXFP1 antagonist -77*, gsp antag -25%, gsp agonist 3%[15.4 µM], S-ASM inh 227% and a7 integrin act 6%.
